The values below come from PubChem BioAssay (NCI).

SMILES strings stand for the structures. About 83,000 compounds went through this panel and 20% of them were active in at least one assay; those are over-represented in the sample as a whole.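 Testing used 96-well plates and a 48-hour single-concentration exposure. Example: -40 means 40% of the starting cells died.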 Values without a mark were called inactive. Active and inactive are the calls of the source. The calls were made as follows: active = growth percent below 10; inactive = the rest.

What all share (test): NCI-60 one-dose screen, 48 h (100 = growth as untreated, 0 = no growth, -100 = all killed)
What all share (details): 10 µM unless noted

Test [1] concerns NCI-H23 lung.
The test system of test [2] is NCI-H322M lung.
The subject of test [3] is HOP-62 NSCLC.
Test [4] relates to NCI-H460 lung.
The subject of test [5] is HOP-92 NSCLC.
In test [6] the test system is NCI-H522 lung.
In test [7] the test system is A549/ATCC NSCLC.
Test [8] has as its system 786-0 renal.
Test [9] relates to COLO 205 colon.
The subject of test [10] is DU-145 prostate.
For test [11], the system named is K-562 leukemia.
The subject of test [12] is MALME-3M melanoma.
For test [13], the system named is MDA-MB-231 breast.
Test [14] concerns RXF 393 renal.
The test system of test [15] is SF-268 CNS.
Test [16] has as its system SF-295 CNS.
For test [17], the system named is SF-539 CNS.
Test [18] relates to UACC-257 melanoma.
For test [19], the system named is M14 melanoma.

On to `CC(C)C(=O)Nc1n[nH]c2cc(-c3cccc(NS(=O)(=O)C4CC4)c3)ccc12`, for which the growth was 53.6% in test [1]; 96.2% in [2]; 66.5% in test [3]; 84.4% in test [4]; 72.7% in test [5]; 40.8% in [6]. Further, the growth is 80.3% in test [7]; 89.2% in test [8]; 84.7% in test [9]; 85.9% in test [10]; 23.2% in [11]; 66.1% in test [12]. The growth in test [13] was 58.4%; in [14], 88.9%; in test [15], 76.1%; in test [16], 56.3%; in test [17] it was 77.8%; in test [18], 66.8%. Besides, the growth in test [19] was 55.7%.
On to `Cc1cc(C)c2c(-c3nnc(N)s3)cc(=O)oc2c1`, for which the growth in [1] is 96.3%; in test [2], 99%; in test [3], 111%; in [4] it was 103%; in test [5], 115%; in test [6], 101%. Besides, the growth in test [7] was 104%; in test [8], 99.4%; in [9], 116%; in test [10] it was 108%; in test [11], 93%; in test [12] it was 106%. Also, the growth in test [13] is 101%; in test [14], 109%; in test [15], 99.9%; in [16] it was 98.7%; in test [17], 90.5%; in [18], 107%. Moreover, the growth in test [19] was 104%.
On to `CC1OC(O[C@H]2/C=C/C=C/C=C/C=C/C=C/C=C/C=C/[C@H](C)[C@@H](O)[C@@H](C)[C@H](C)OC(=O)CC(O)CC(O)CCC(O)C(O)CC(O)C[C@]3(O)C[C@H](O)C(C(=O)O)C(C2)O3)C(O)[C@H](N)C1O` (some centres not stated), for which the growth is -29.7% (active) in test [1]; 20% in test [2]; -82.5% (active) in [3]; -55.5% (active) in [4]; 18.6% in test [5]; 16.2% in test [6]. Further, the growth in test [7] was -89.9% (active); in [8], -80% (active); in [10], -29.9% (active); in test [11], 91.8%; in test [12], -66% (active); in test [13] it was 58.7%. The growth is -64.4% (active) in [14]; -70.4% (active) in test [15]; 65% in test [16]; 17.2% in test [17]; -76% (active) in [18]; 16.3% in [19].
In the case of `COc1ccc2c(c1)O/C(=C/c1ccc(OCC(=O)c3ccccc3)cc1)C2=O`, the growth in test [1] is 98.1%; in test [2], 97.2%; in test [3] it was 93.6%; in test [4] it was 118%; in [5], 98.6%; in test [6] it was 94.5%. The growth in test [7] was 93.2%; in test [8] it was 101%; in test [10], 118%; in test [11] it was 80.7%; in test [12] it was 96.3%; in test [13], 84.4%. In addition, the growth in [14] was 109%; in test [15], 117%; in test [16], 137%; in [17], 107%; in test [18] it was 125%; in [19] it was 99.3%.
With `COc1ccc(C(=NN=C(N)N)c2ccc(OC)cc2)cc1`, the growth is 41.3% in [1]; 49% in [2]; 36.6% in test [3]; 29.8% in test [4]; 3.59% (active) in [5]; 34% in [6]. The growth in test [7] was 46.1%; in test [8], 45.4%; in test [9], -7.03% (active); in test [10], 52.8%; in [11], 19.9%; in test [12] it was 69.4%. For the same compound, the growth in test [13] is 48.4%; in [14], -2.81% (active); in [15], 47.1%; in [16] it was 48.5%; in [17], 57.7%; in test [18], 43.6%. Moreover, the growth in test [19] was 18.3%.
`CCOC(=O)c1c(/C=C/C(=O)O)nc2ccccc2c1/C=C/c1ccccc1`: the growth in test [1] is 50.3%; in test [2], 72.7%; in test [4] it was 28.5%; in test [5] it was 60.1%; in test [6], 40.9%; in [7], 70.7%. For the same compound, the growth in test [8] was 54.9%; in [9] it was 84%; in test [10], 14.2%; in [11] it was 23.9%; in test [12] it was 51.4%; in [13] it was 57.5%. In addition, the growth in test [14] is 11.3%; in test [15], 40.7%; in test [16] it was 73.6%; in [17] it was 19.8%; in test [18], 49.6%; in test [19], 63%.
In the case of `Cc1cc(=O)oc2c1ccc1oc(C#N)c(C)c12`, the growth in test [1] is 97.9%; in test [2], 98.9%; in test [3], 103%; in test [4] it was 108%; in test [5], 82%; in test [6] it was 102%. Also, the growth was 99.8% in [7]; 84.9% in test [8]; 121% in test [9]; 102% in [10]; 108% in test [11]; 97.2% in [12]. Besides, the growth in test [13] was 107%; in test [14], 113%; in test [15] it was 99.9%; in test [16] it was 102%; in [17], 98.9%; in [18] it was 105%. Also, in test [19], the growth was 100%.
As to `N#Cc1nc2c(S(=O)(=O)c3ccc(Cl)cc3)c(N)n(Nc3cccc(Cl)c3)c2nc1C#N`, the growth is 44.7% in test [1]; 30.8% in [2]; 40.2% in [3]; 65.7% in test [4]; -33.2% (active) in test [5]; 57.3% in test [6]. In addition, the growth in test [7] was 43.3%; in test [8], 43.9%; in test [9], 72.5%; in test [10], 16.2%; in test [11], 25.9%; in test [12] it was 25.3%. Further, the growth in test [13] is 58.8%; in test [14], 46.3%; in test [15], 53.8%; in test [16], 48.9%; in [17], 38.9%; in [18], 47.9%. Also, the growth in test [19] was 79%.
As to `COc1ccc(C2c3ccc4ccccc4c3Oc3nc(C)[nH]c(=O)c32)cc1` (configuration not stated), the growth is 92% in test [1]; 101% in test [2]; 99.4% in test [4]; 91% in test [5]; 77% in [6]; 109% in [7]. The growth in test [8] was 107%; in test [9], 110%; in test [10], 114%; in test [11], 90.6%; in [12], 97%; in test [13], 93.6%. For the same compound, the growth in test [14] is 108%; in [15] it was 94.3%; in test [16] it was 105%; in test [17], 96.8%; in test [18], 111%; in [19], 95.7%.
For the compound `Cc1c(C(=O)NC(Cc2ccccc2)C(O)C(=O)NCc2ccc(F)cc2)[nH]c2ccccc2c1=O` (configuration not stated), the growth is 99.8% in [1]; 101% in test [2]; 104% in test [4]; 108% in test [5]; 101% in [7]; 104% in test [8]. Besides, the growth in test [9] is 111%; in test [10], 109%; in test [11], 94.2%; in test [12], 111%; in [13] it was 102%; in test [14], 114%. Also, the growth is 104% in [15]; 103% in test [16]; 108% in [17]; 103% in test [18]; 109% in test [19].
On to `COc1cc(N=Nc2ccc(N)cc2)c(OC)cc1N=Nc1ccccc1.[Cl][Zn][Cl]`, for which the growth in test [1] is 89%; in test [2] it was 78.2%; in test [3] it was 86.5%; in test [4], 109%; in [5], 71.5%; in [6], 108%. Moreover, the growth in test [7] is 110%; in [8], 110%; in test [9], 102%; in test [10], 118%; in [11], 104%; in test [12] it was 74.1%. Further, the growth in test [13] was 84.6%; in test [14] it was 114%; in test [15], 96.5%; in [16] it was 116%; in [17], 87.9%; in test [18], 109%. For the same compound, the growth in test [19] was 101%.
For `NC1=NCc2nc3ccccc3c(=O)n2C1`, the growth in [1] was 96.6%; in test [2], 110%; in [3], 98.4%; in test [4], 111%; in test [5], 67.5%; in test [6], 91.6%. The growth in [7] is 93.9%; in test [8] it was 97.6%; in test [9] it was 124%; in test [10], 113%; in test [11] it was 87.3%; in test [12], 104%. Besides, the growth is 85.7% in [13]; 91.4% in [14]; 112% in [15]; 96.1% in test [16]; 107% in test [17]; 95.1% in [18]. Further, the growth in [19] was 102%.
